47 compounds from PubChem BioAssay AID2014 (Sanford-Burnham Center for Chemical Genomics, 2009) can be followed below.

In all, about 290,000 compounds went through this assay and about 3,000 (1%) were called active. No rule for the calls is given here. The sample as a whole holds a higher share of actives than the screen did.

The assay addresses Polyadenylate-binding protein 1 (Homo sapiens) (UniProt P11940). Briefly: blockers of PABP interaction with poly(A) – biochemical, fluorescence polarization, uHTS, primary screen (AID 2014).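 Also: calls also rest on retests at 20 µM and on dose response follow-up.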 The following applies: PABP-poly(A) RNA binding, stronger effect = higher value.

Chain of Polyadenylate-binding protein 1 (Homo sapiens) (P11940 whole entry, looked up): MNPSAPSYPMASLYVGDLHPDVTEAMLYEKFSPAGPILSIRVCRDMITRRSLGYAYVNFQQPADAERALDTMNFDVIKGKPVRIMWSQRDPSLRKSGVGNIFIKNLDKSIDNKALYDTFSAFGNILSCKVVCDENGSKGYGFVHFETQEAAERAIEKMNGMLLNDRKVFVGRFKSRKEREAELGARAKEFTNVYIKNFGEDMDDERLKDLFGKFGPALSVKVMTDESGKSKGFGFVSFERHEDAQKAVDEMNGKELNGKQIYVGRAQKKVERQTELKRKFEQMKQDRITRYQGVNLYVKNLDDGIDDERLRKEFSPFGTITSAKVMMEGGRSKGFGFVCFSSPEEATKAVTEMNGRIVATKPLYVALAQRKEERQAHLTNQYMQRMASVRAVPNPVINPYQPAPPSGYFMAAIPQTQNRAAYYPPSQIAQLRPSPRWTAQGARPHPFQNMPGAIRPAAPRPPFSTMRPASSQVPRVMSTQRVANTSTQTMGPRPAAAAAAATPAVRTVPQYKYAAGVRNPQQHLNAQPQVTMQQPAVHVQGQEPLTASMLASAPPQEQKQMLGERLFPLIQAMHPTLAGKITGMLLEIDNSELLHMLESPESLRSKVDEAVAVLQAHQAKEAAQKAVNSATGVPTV

In the case of `O=C1OCC2=C1C(c1ccccc1)CC(=O)N2c1cccc(F)c1` (centres undefined), the inhibition reads like this: (at 35 µM) 68% (active); (confirmation repeats, at 20 µM) 65.5%. For `O=S(=O)(c1ccc(F)cc1)N1CC=C(c2ccccc2)CC1`, for the setting “at 35 µM”, the inhibition was 4.6% (inactive). The same measure, in the same setting: to `Cc1cc(C)nc(N/N=C/c2ccncc2)n1` belongs 2% (inactive); to `CC(NC(=O)c1cc(=O)[nH]c2ccccc12)c1ccc(F)cc1F` (centres undefined), 12.3% (inactive).

In the case of `COc1ccc(NC(=O)c2cccc3c2C(=O)N(CC2CCCO2)C3)cc1OC` (centres undefined), the inhibition (at 35 µM) is -2% (inactive).

Turning to `COC(=O)c1cc(NS(=O)(=O)c2ccc3c(c2)c(=O)n(C)c(=O)n3C)cc(C(=O)OC)c1`, the inhibition (at 35 µM) is 3.8% (inactive). Consider `COCCN1C(=O)N(c2ccc(Cl)cc2)C(=O)C1CC(=O)Nc1cc(OC)cc(OC)c1` (centres undefined), for which, for the setting “at 35 µM”, the inhibition was -6.1% (inactive). Still for that read-out and setting: to `CC(C)=CCN1CCN(CCCc2ccccc2)CC1CCO` (centres undefined) belongs -4.3% (inactive); to `CCOc1ccc(N(C)S(=O)(=O)c2cnc[nH]2)cc1`, -4.6% (inactive). Take `O=c1nc2s/c(=C\c3ccco3)c(=O)n2nc1Cc1ccccc1`: the inhibition (at 35 µM) was 75.7% (active). Same read-out and setting: the value for `O=C(Nc1cccc([N+](=O)[O-])c1)N1CCc2ccccc2C1` was -6.2% (inactive); that for `CCN(CC)c1ccc(/C=N/Nc2nc(C)cc(=O)[nH]2)cc1` was -2.5% (inactive); that for `CCOC(=O)N1CC=C2C(C#N)=C(N)C(C#N)(C#N)[C@H](c3cccs3)[C@H]2C1` was 82.2% (active).

With `Cc1cc(C)c(C(N)=O)c(Cl)n1`, the inhibition (at 35 µM) is 74.6% (active) and the inhibition (confirmation repeats, at 20 µM) was found to be 79.1%. Take `CCOC(=O)c1c(C)[nH]c(C2=NNC(=NC(C)COC)SC2)c1C` (centres undefined): the inhibition (at 35 µM) is 50.4% (active) and the inhibition (confirmation repeats, at 20 µM) was found to be 104%. Take `Cn1c(-c2ccco2)nc2cc3ccccc3cc21`: the inhibition (at 35 µM) is 4% (inactive). On the same count and under the same terms, the value for `COC(=O)/C=C\C(=O)Nc1cccc([N+](=O)[O-])c1` was 9.4% (inactive); that for `Cc1cccn2c(=O)c3cc(C(=O)NCC4CCCO4)c(=N)n(Cc4ccc(F)cc4)c3nc12` (centres undefined) was -1% (inactive). Take `O=C(NNS(=O)(=O)c1ccccc1)c1cnn(-c2ccc(Cl)cc2)c1C(F)(F)F`: the inhibition reads like this: (at 35 µM) 11.5% (active); (confirmation repeats, at 20 µM) 102%. For `N#Cc1cccc(CN2CCC(=O)N([C@H](CO)c3ccccc3)CC2)c1`, the inhibition (at 35 µM) was 5.7% (inactive). The same measure, in the same setting: the value for `Cc1cccc(-c2nnc(SCC(=O)O)n2Cc2ccccc2)c1` was 0.6% (inactive). In the case of `CN(C)S(=O)(=O)c1cccc(-c2nn(-c3ccccc3)cc2/C=C2\SC(=S)N(CC(=O)O)C2=O)c1`, the inhibition (at 35 µM) is 38.3% (inactive). Same read-out and setting: the value for `O=c1ccn(Cc2ccccc2Cl)cc1` was 7.8% (inactive); that for `COc1ccc(C(=O)C2CCCN(C(=O)c3cc(C)on3)C2)cc1F` (centres undefined) was -11.7% (inactive); that for `Cc1cc(/C=C2/SC(=O)N(CC(=O)N3CCCC3)C2=O)c(C)n1C` was 19.7% (inactive). On to `CC1(c2ccc3ccccc3c2)NC(=O)N(CC(N)=O)C1=O` (centres undefined), for which the inhibition (at 35 µM) was -4.5% (inactive). The same measure, in the same setting: the value for `NS(=O)(=O)c1ccc(-c2ccc(/C=C3\SC(=O)NC3=O)o2)cc1` was 7.1% (inactive). Same read-out and setting: to `COc1ccc(C(=O)Nc2ccc(C3(C#N)CCCC3)cc2)cc1OC` belongs -5.5% (inactive); to `COc1ccc(NC(=O)/C(C#N)=C\c2cc(OC)c(OCc3ccc(C(=O)O)cc3)cc2Br)cc1`, 7.9% (inactive); to `O=C(Nc1ncc2c(n1)CC(c1ccco1)CC2=O)c1ccc(Cl)cc1` (centres undefined), 65.9% (active). Same read-out and setting: to `C=CCn1c(SCc2csc(C)n2)nc2scc(-c3ccc(C)o3)c2c1=O` belongs 6.5% (inactive); to `CCCn1c(C)cc(/C=C(\C#N)C(=O)OCC(=O)Nc2cc(OC)c(OC)c(OC)c2)c1C`, -0.7% (inactive).

With `COc1ccc2[nH]c(=O)c(-c3noc(-c4ccc(F)cc4)n3)cc2c1`, the inhibition (at 35 µM) was 1.1% (inactive).

On to `Cc1ccsc1-c1cc(C(=O)O)c2c(ccc3ccccc32)n1`, for which the inhibition (at 35 µM) was 20.2% (inactive). Regarding `Cc1cc(C(=O)NCCc2ccc(Cl)cc2)c(C)o1`, the inhibition (at 35 µM) was 0% (inactive).

Consider `CC(C)(C)C1C/C(=C/c2ccco2)C(=O)/C(=C/c2ccco2)C1` (centres undefined), for which the inhibition is, setting by setting: (at 35 µM) -1.8% (active); (confirmation repeats, at 20 µM) 53.3%.

`Cc1cccc(N=C2NC(=O)/C(=C/c3cn(C)c4ccccc34)S2)c1`: where the note is “at 35 µM”, the inhibition was -3.5% (inactive).

For the compound `COc1ccccc1N(CC(=O)Nc1ccccc1C(=O)N1CCCC1)S(C)(=O)=O`, the inhibition (at 35 µM) was 0.7% (inactive). Same read-out and setting: to `Cc1cc(F)ccc1S(=O)(=O)N1CCCOC1CNC(=O)C(=O)NCCC1=CCCCC1` (centres undefined) belongs 0.9% (inactive); to `COc1cc(NC(=O)c2ccc(-c3csc(C)n3)cc2)c(OC)cc1Cl`, 7.9% (inactive); to `C=CCn1cc(Cl)cc(C(=O)Nc2ccccc2)c1=O`, -10% (inactive). On the same count and under the same terms, the value for `O=C(CCCN1C(=O)/C(=C/c2ccccc2)SC1=S)Nc1ccc(O)cc1` was -7.7% (inactive). Consider `S=C(NCc1ccc2c(c1)OCO2)NCc1ccco1`, for which the inhibition (at 35 µM) is 2.5% (inactive).

With `Cc1nc(N2CCOCC2)sc1C(=O)NN`, the inhibition (at 35 µM) is 18.5% (inactive). On the same count and under the same terms, to `CCN1C(=O)/C(=c2\s/c(=C3\Sc4ccccc4N3C)c(=O)n2C)N(C)C1=S` belongs -6.7% (inactive).

Regarding `O=C1OC(/C=C/c2ccccc2)=NC/1=C/c1ccco1`, the inhibition is, setting by setting: (at 35 µM) 16.6% (inactive); (confirmation repeats, at 20 µM) 5.2%. The matching figures for `CN1/C(=C\C=C2\N=C(c3ccc(F)cc3)OC2=O)C(C)(C)c2ccccc21`: 120% (active) and 105%.

Usually inhibition stands for the change of the read-out against control, counted positive when it falls.
